RORgamma inh – ROR gamma (mouse) transcription inhibition. Drosophila S2 Gal4-RORgamma UAS-luciferase reporter, 20 h. P51450. Potency, µM (highest dose often 53.6 µM), without a hit: top-dose activity change, negative = inhibition, actives largely listed as inhibitors. 310,000 tested, 5.4% active; also: % is scaled to controls: 0 for no effect and ±100 for the full control effect; nearly all actives have a fitted effect of over 60% in size
Target sequence (P51450 whole entry, looked up, the tested form may be a part): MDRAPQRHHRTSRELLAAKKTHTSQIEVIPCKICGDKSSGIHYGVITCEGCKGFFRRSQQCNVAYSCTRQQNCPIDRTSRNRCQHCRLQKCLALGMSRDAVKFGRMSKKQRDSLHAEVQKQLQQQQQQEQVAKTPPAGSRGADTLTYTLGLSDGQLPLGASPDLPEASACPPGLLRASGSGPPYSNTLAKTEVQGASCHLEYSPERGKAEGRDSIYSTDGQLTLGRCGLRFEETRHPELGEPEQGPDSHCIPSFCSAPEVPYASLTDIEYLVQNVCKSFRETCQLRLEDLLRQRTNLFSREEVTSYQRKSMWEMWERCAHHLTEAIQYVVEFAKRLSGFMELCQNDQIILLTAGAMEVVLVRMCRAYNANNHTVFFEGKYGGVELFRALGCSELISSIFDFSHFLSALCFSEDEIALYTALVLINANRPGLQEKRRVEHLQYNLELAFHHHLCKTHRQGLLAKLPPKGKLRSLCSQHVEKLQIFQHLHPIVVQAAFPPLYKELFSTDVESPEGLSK
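ROR gamma transcriptional activity was tracked as Gal4-UAS luciferase output in stably transfected Drosophila Schneider cells, with compound added 1 hr before 700 uM copper sulfate induction and a 20 hr ambient-temperature incubation.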
TGFb SMAD3 inh – TGF-b pathway inhibition; 410,000 tested, 1.2% active; Potency, µM (titrated, usually from 46.1 µM), without a hit: at the top dose activity, negative = inhibition, actives largely listed as inhibitors; HepG2 CAGA-GFP TGF-b/SMAD3 reporter, GFP fluorescence, 18 h; TGF-beta stimulated, 500 pg/mL final; also: % is scaled to controls: 0 for no effect and ±100 for the full control effect; nearly all actives have a fitted effect of over 65% in size
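HEPG2 CAGA-GFP reporter cells (1000/well, DMEM with 1% FBS) received compounds, then recombinant TGF-beta at 500 pg/mL final for 18 hours at 37 degrees C. Per-cell GFP summed per well was normalised to unstimulated and stimulated DMSO controls before curve fitting.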
S2 tox – viability counter-screen for ATXN expression inhibitors. S2 cells (HEK-293 line with an ATXN2-luciferase reporter) viability, CellTiter-Fluor protease fluorescence, 24 h. Potency, µM (doses to about 56.7 µM), most hits filed as cytotoxic. 400,000 tested, 0.49% active. AID 651635; also: nearly all actives have a fitted effect of over 40% in size
HepG2 viability – counter-screen for TGF-b inhibitors: cytotoxicity in HepG2 cells; HepG2 CAGA-GFP viability, ATP luminescence, 18 h; Potency, µM (highest dose often 46.1 µM), for the others: at the top dose activity change, negative = cytotoxicity, hits mostly cytotoxic; AID 588856; 410,000 tested, 0.76% active
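CellTiter-Glo luminescence gave cytotoxicity after 18 hours at 37 degrees C. The cells were HepG2 CAGA-GFP in 1% FBS DMEM, stimulated with 500 pg/mL TGF-beta after compound addition. %Activity was normalised to no-cell wells (complete cell-killing) and DMSO (no toxicity), and curves were fitted and classified.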
Gal4-VP16 FLuc – Gal4-VP16 reporter inhibition counter-screen. Drosophila S2 Gal4-VP16 UAS-luciferase, luminescence, 20 h. Potency, µM (titrated, usually from 53.6 µM), without a hit: at the top dose activity, negative = inhibition, usual class: inhibitors. 310,000 tested, 3.5% active;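 also: Gal4-VP16 expression switched on by copper sulfate through the metallothionein promoter; % is scaled to controls: 0 for no effect and ±100 for the full control effect; nearly all actives have a fitted effect of over 50% in size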
ATXN2 expr inh – ATXN2 expression inhibition | HEK-293 ATXN2-luciferase reporter, luminescence, 24 h | AID 1745845 | 360,000 tested, 0.72% active | Potency, µM (series often up to 57 µM), without a hit: at the top dose activity change, negative = inhibition, usual class: inhibitors; also: % is scaled to controls: 0 for no effect and ±100 for the full control effect; nearly all actives have a fitted effect of over 55% in size
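qHTS (up to 57 uM final) was run with 24 h compound exposure of reporter cells at 37 °C. Each well was multiplexed: SteadyGlo luminescence measured ATXN2-luciferase expression after a fluorogenic Gly-Phe-AFC viability readout (25 uM final).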
* = called active by the depositor. Hits are enriched below; roughly 6.3% of the tested compounds scored in any of these assays. Calls follow the shape of the dose curve; as a rule, active = well fitted curve in the direction sought with a large enough effect; inconclusive = small, poorly fitted or top-dose-only effect, or another doubt; inactive = no such curve, though single readings can be large; an effect the other way counts as inactive or inconclusive. Potency is read from the fitted curve at half-maximal effect.

Results for O=C(CSc1ccccc1F)NCC1(N2CCCCC2)CCCCC1 ?
TGFb SMAD3 inh: -3%; S2 tox: inactive; HepG2 viability: -35%; ATXN2 expr inh: 1%

Results for CCOc1cc(NC(=S)NC)c(OCC)cc1NC(=O)c1cccs1 ?
RORgamma inh: 8.9µM*; TGFb SMAD3 inh: 13%; S2 tox: inactive; HepG2 viability: 1%; Gal4-VP16 FLuc: inconclusive; ATXN2 expr inh: -4%

How did CCOC(=O)c1ccc(-n2c(C)ccc2C)cc1 do in these assays?
RORgamma inh: 14%; TGFb SMAD3 inh: 14%; S2 tox: inactive; HepG2 viability: -1%; Gal4-VP16 FLuc: 6%; ATXN2 expr inh: 2%

Results for CCCn1c(=O)c(-c2nc3ccccc3[nH]2)c(O)c2ccccc21 ?
RORgamma inh: 0.5µM*; TGFb SMAD3 inh: -11%; S2 tox: inactive; HepG2 viability: -40%; Gal4-VP16 FLuc: 2µM*; ATXN2 expr inh: -18%

What do the screens show for `C[C@H](CO)N1C[C@H](C)[C@H](CN(C)S(=O)(=O)c2ccc(F)cc2)OCc2cnnn2CCCC1=O`?
TGFb SMAD3 inh: 25%; S2 tox: inconclusive; HepG2 viability: 5%; ATXN2 expr inh: -2%

How did N/C(Cc1ccc(Cl)cc1Cl)=N\OC(=O)c1cccs1 do in these assays?
RORgamma inh: 13µM*; TGFb SMAD3 inh: 0%; S2 tox: inactive; HepG2 viability: -26%; Gal4-VP16 FLuc: inconclusive; ATXN2 expr inh: -1%

Results for CCN(CC)c1c(C)nc2ccc(C(=O)Nc3cc(-c4ccccc4)ccc3OC)cn12 ?
TGFb SMAD3 inh: inconclusive; S2 tox: inactive; HepG2 viability: -62%; ATXN2 expr inh: inconclusive

Results for CCOC(=O)Cc1csc(NC(=O)NC2(C(F)(F)F)Oc3ccc(Cl)cc3O2)n1 (stereo not drawn) ?
RORgamma inh: -5%; TGFb SMAD3 inh: -6%; S2 tox: inactive; HepG2 viability: -43%; Gal4-VP16 FLuc: inconclusive; ATXN2 expr inh: -10%

Results for CCC(=O)N1CCCc2cc(S(=O)(=O)N3CCC(C(=O)NCc4ccc(F)cc4)CC3)ccc21 ?
TGFb SMAD3 inh: -5%; S2 tox: inactive; HepG2 viability: -24%; ATXN2 expr inh: -8%

How did COc1ccc(CCC(=O)NNC(=S)NCc2ccc(F)cc2)cc1 do in these assays?
RORgamma inh: 7.9µM*; TGFb SMAD3 inh: -3%; S2 tox: inactive; HepG2 viability: 10%; Gal4-VP16 FLuc: -19%; ATXN2 expr inh: -22%

How did Cc1ccccc1NC(=O)C(=Cc1ccc(C(=O)O)cc1)C(=O)Nc1ccccc1C do in these assays?
RORgamma inh: 7.9µM*; TGFb SMAD3 inh: inconclusive; S2 tox: inconclusive; HepG2 viability: -36%; Gal4-VP16 FLuc: inconclusive; ATXN2 expr inh: 11µM*

How did COc1ccc(C(=O)CCN2CCCCCC2)cc1 do in these assays?
RORgamma inh: 3.2µM*; TGFb SMAD3 inh: inconclusive; S2 tox: inconclusive; HepG2 viability: -111%; Gal4-VP16 FLuc: 5µM*; ATXN2 expr inh: inconclusive

What do the screens show for `COc1ccc(-c2nn(-c3ccc(C)c(Cl)c3)c3c2cnc2cc(OC)c(OC)cc23)cc1`?
TGFb SMAD3 inh: -14%; S2 tox: inactive; HepG2 viability: -5%; ATXN2 expr inh: 13%

How did COc1cc2c(cc1OC)CN(c1ccc([N+](=O)[O-])cc1Cl)CC2 do in these assays?
RORgamma inh: inconclusive; TGFb SMAD3 inh: inconclusive; S2 tox: inactive; HepG2 viability: -18%; Gal4-VP16 FLuc: 18µM*; ATXN2 expr inh: -7%

How did COC(=O)c1cccc(Nc2nc3ccccc3nc2C)c1 do in these assays?
RORgamma inh: -27%; TGFb SMAD3 inh: 3%; S2 tox: inactive; HepG2 viability: -11%; Gal4-VP16 FLuc: 13µM*; ATXN2 expr inh: 5%

What do the screens show for `O=C(CNC(=O)c1ccccc1F)N/N=C/c1cc(Br)ccc1OC(=O)/C=C/c1ccco1`?
RORgamma inh: 2.5µM*; TGFb SMAD3 inh: -27%; S2 tox: inactive; HepG2 viability: -17%; Gal4-VP16 FLuc: 3.2µM*; ATXN2 expr inh: inconclusive

How did O=C(Nc1nc(-c2ccccn2)cs1)c1ccco1 do in these assays?
RORgamma inh: 7.1µM*; TGFb SMAD3 inh: -29%; S2 tox: inactive; HepG2 viability: -31%; Gal4-VP16 FLuc: 0%; ATXN2 expr inh: inconclusive

What do the screens show for `CC1=NN(C(=O)c2ccc(Cn3nc(C)c(Br)c3C)cc2)C(O)(C(F)(F)F)C1` (stereo not drawn)?
RORgamma inh: inconclusive; TGFb SMAD3 inh: 11%; S2 tox: inactive; HepG2 viability: 14%; Gal4-VP16 FLuc: 13µM*; ATXN2 expr inh: -25%

Results for O=C(CP(=O)(c1ccccc1)c1ccccc1)N/N=C/c1cc(Br)cc(Br)c1O ?
RORgamma inh: 1.1µM*; TGFb SMAD3 inh: -18%; S2 tox: inactive; HepG2 viability: -45%; Gal4-VP16 FLuc: 2.5µM*; ATXN2 expr inh: 10µM*

What do the screens show for `S=C(NCCc1ccc(Cl)cc1)Nc1ccc(Cl)cc1Cl`?
RORgamma inh: 5.6µM*; TGFb SMAD3 inh: inconclusive; S2 tox: inconclusive; HepG2 viability: -115%; Gal4-VP16 FLuc: 4.5µM*; ATXN2 expr inh: inconclusive

Results for COc1cccc(C(=O)Cn2c(NCCO)nc3ccccc32)c1 ?
RORgamma inh: 43%; TGFb SMAD3 inh: -17%; S2 tox: inactive; HepG2 viability: -12%; Gal4-VP16 FLuc: -11%; ATXN2 expr inh: -10%

What do the screens show for `Cc1cc(OCCCn2ccnc2)cc(C(C)C)c1`?
RORgamma inh: 32µM*; TGFb SMAD3 inh: 5%; S2 tox: inactive; HepG2 viability: 3%; Gal4-VP16 FLuc: -1%; ATXN2 expr inh: 3%

How did CCN1CCC(N(Cc2ccc3c(c2)OCO3)C(=O)Nc2cccc(C)c2C)CC1 do in these assays?
TGFb SMAD3 inh: 2%; S2 tox: inactive; HepG2 viability: -8%; ATXN2 expr inh: -8%

How did O=C(Nc1ccc(N2CCOCC2)c(Cl)c1)c1ccccc1F do in these assays?
RORgamma inh: 9%; TGFb SMAD3 inh: -7%; S2 tox: inactive; HepG2 viability: -8%; Gal4-VP16 FLuc: inconclusive; ATXN2 expr inh: 64%

What do the screens show for `COc1cc2c(cc1NC(=O)COC(=O)c1ccc(C(C)(C)C)cc1)oc1ccccc12`?
RORgamma inh: 19%; TGFb SMAD3 inh: -1%; S2 tox: inactive; HepG2 viability: 7%; Gal4-VP16 FLuc: -8%; ATXN2 expr inh: -11%

Results for CCNc1ncc2nc(-c3cc(F)cc(F)c3)c(=O)n(C)c2n1 ?
RORgamma inh: 24%; Gal4-VP16 FLuc: 5%

Results for CCOC(=O)c1ccc(NC(=S)NCc2ccco2)cc1 ?
RORgamma inh: 10µM*; TGFb SMAD3 inh: 0%; S2 tox: inactive; HepG2 viability: -2%; Gal4-VP16 FLuc: -22%; ATXN2 expr inh: -17%

Screening data deposited in PubChem BioAssay by National Center for Advancing Translational Sciences (NCATS).
